We go through eight compounds from PubChem BioAssay (NCI).

Test systems include SR leukemia; RPMI-8226 leukemia; OVCAR-8 ovarian; OVCAR-5 ovarian; OVCAR-4 ovarian; SK-OV-3 ovarian; IGROV1 ovarian; OVCAR-3 ovarian; HS 578T breast; NCI/ADR-RES ovarian; T-47D breast; BT-549 breast; MDA-MB-435 melanoma; SW-620 colon; MCF7 breast; HCT-116 colon; HCC-2998 colon; KM12 colon.
Common to all, as to assay: NCI-60 one-dose screen, 48 h (100 = growth as untreated, 0 = no growth, -100 = all killed)
Conditions in all cases: 10 µM unless noted

Molecules are shown by their SMILES. Compounds without any hit were thinned out: in the full panel of roughly 83,000, 20% have a hit.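 Negative percent growth values reflect cell death: -40 means 40% of the cells present at the start died, and -100 means all died.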 Unmarked numbers belong to inactive results. Activity calls are given as the source filed them. How the source made its calls: active means growth percent below 10; inactive means the rest.

With `Clc1cccc(-c2cc(-c3ccc4c(c3)OCCO4)[nH]n2)c1`, the growth is 29.3% [25 µM] with SR leukemia; 21.4% [25 µM] in the assay on RPMI-8226 leukemia; 38.2% [25 µM] in the assay on OVCAR-8 ovarian; 37% [25 µM] with OVCAR-5 ovarian; 68.3% [25 µM] in the assay on OVCAR-4 ovarian; 45.6% [25 µM] in the assay with SK-OV-3 ovarian. Further, the growth in the assay on IGROV1 ovarian was 39.9% [25 µM]; in the assay on OVCAR-3 ovarian, 12.8% [25 µM]; in the assay with HS 578T breast it was 47% [25 µM]; in the assay on NCI/ADR-RES ovarian it was 3.35% [25 µM] (active); in the assay on T-47D breast, 22% [25 µM]; in the assay with BT-549 breast it was 53.7% [25 µM]. The growth with MDA-MB-435 melanoma is -37.5% [25 µM] (active); with SW-620 colon it was 27.5% [25 µM]; in the assay with MCF7 breast, 15.6% [25 µM]; in the assay on HCT-116 colon, 26.3% [25 µM]; in the assay with HCC-2998 colon it was 58.1% [25 µM]; in the assay on KM12 colon, 25.7% [25 µM].

`C=C(C)[C@@H]1C[C@@H]2Cc3cc(Cl)ccc3N1O2`: the growth in the assay with SR leukemia is 90.5%; with RPMI-8226 leukemia, 83.2%; with OVCAR-8 ovarian it was 108%; with OVCAR-5 ovarian, 83.5%; with OVCAR-4 ovarian, 89.4%; in the assay with SK-OV-3 ovarian, 108%. Moreover, the growth in the assay with IGROV1 ovarian was 120%; with OVCAR-3 ovarian, 116%; in the assay on HS 578T breast, 95.9%; with NCI/ADR-RES ovarian, 100%; with T-47D breast, 106%; in the assay with BT-549 breast, 99.6%. The growth was 99.4% in the assay on MDA-MB-435 melanoma; 96.7% in the assay with SW-620 colon; 100% in the assay with MCF7 breast; 96.1% with HCT-116 colon; 99.1% in the assay with HCC-2998 colon; 105% in the assay with KM12 colon.

As to `NC(=O)c1c(NC(=S)Nc2ccc(OC(F)(F)F)cc2)sc2c1CCC1(C2)OCCO1`, the growth was 92.1% with SR leukemia; 93.2% with RPMI-8226 leukemia; 99.7% in the assay with OVCAR-8 ovarian; 91.9% in the assay with OVCAR-5 ovarian; 95.3% with OVCAR-4 ovarian; 89.9% with SK-OV-3 ovarian. In addition, the growth with IGROV1 ovarian is 96.3%; in the assay with OVCAR-3 ovarian it was 109%; in the assay on HS 578T breast, 79.5%; in the assay with NCI/ADR-RES ovarian, 98.9%; with T-47D breast, 86%; in the assay on BT-549 breast, 93.8%. The growth was 81.6% in the assay on MDA-MB-435 melanoma; 92.9% with SW-620 colon; 90.1% in the assay with MCF7 breast; 98.2% with HCT-116 colon; 102% with HCC-2998 colon; 94.6% in the assay on KM12 colon.

For `COc1ccc(C(=O)N2NC(=O)/C(=C/c3ccc(Br)cc3)N=C2c2ccccc2)cc1`, the growth in the assay on SR leukemia is 57.2%; with RPMI-8226 leukemia, 71.7%; in the assay on OVCAR-8 ovarian it was 78.4%; in the assay with OVCAR-5 ovarian, 91.4%; in the assay on OVCAR-4 ovarian, 92.7%; with SK-OV-3 ovarian, 85.3%. In addition, the growth is 92.5% in the assay with IGROV1 ovarian; 119% in the assay on OVCAR-3 ovarian; 94.9% with HS 578T breast; 83.4% in the assay on NCI/ADR-RES ovarian; 85.6% in the assay on T-47D breast; 85.5% in the assay with BT-549 breast. The growth was 90.7% in the assay on MDA-MB-435 melanoma; 91.3% in the assay with SW-620 colon; 85.1% in the assay on MCF7 breast; 75.5% in the assay on HCT-116 colon; 105% in the assay with HCC-2998 colon; 99.6% in the assay with KM12 colon.

For the compound `O=C(Nc1ccncc1)C(=O)c1cn(S(=O)(=O)c2ccc(Br)cc2)c2ccccc12`, the growth in the assay on SR leukemia is 26.1%; with RPMI-8226 leukemia, 35%; with OVCAR-8 ovarian, 58.6%; in the assay on OVCAR-5 ovarian it was 64.4%; in the assay on OVCAR-4 ovarian, 73.3%; in the assay on SK-OV-3 ovarian, 93.9%. For the same compound, the growth with IGROV1 ovarian was 45.1%; in the assay with OVCAR-3 ovarian, 14.7%; with HS 578T breast, 56.2%; with NCI/ADR-RES ovarian, 9.49% (active); in the assay on T-47D breast, 41%; with BT-549 breast, 41.1%. In addition, the growth was -3.46% (active) with MDA-MB-435 melanoma; 18.2% with SW-620 colon; 19.7% in the assay with MCF7 breast; 14.3% in the assay on HCT-116 colon; 72% in the assay on HCC-2998 colon; 26.2% in the assay on KM12 colon.

As to `CCOC(=O)C1=C(C)NC(C)=C(C(=O)OCC)C1(C)C`, the growth with SR leukemia was 90.6%; with RPMI-8226 leukemia, 94.8%; with OVCAR-8 ovarian, 102%; in the assay on OVCAR-5 ovarian, 99.7%; in the assay with OVCAR-4 ovarian, 101%; with SK-OV-3 ovarian, 110%. In addition, the growth in the assay on IGROV1 ovarian is 131%; in the assay with OVCAR-3 ovarian, 112%; in the assay with HS 578T breast, 107%; in the assay on NCI/ADR-RES ovarian, 122%; in the assay on T-47D breast, 95%; in the assay on BT-549 breast, 93.6%. In addition, the growth with MDA-MB-435 melanoma was 116%; in the assay with SW-620 colon it was 117%; with MCF7 breast, 98.9%; with HCT-116 colon it was 100%; in the assay with HCC-2998 colon it was 108%; in the assay on KM12 colon it was 118%.

`COc1cccc(/C=C2\Oc3cc(OCCCN4CCCC4)ccc3C2=O)c1`: the growth in the assay with SR leukemia is -22.9% (active); with RPMI-8226 leukemia, 61.6%; in the assay with OVCAR-8 ovarian, 91.4%; in the assay on OVCAR-5 ovarian, 89.1%; in the assay on OVCAR-4 ovarian, 112%; with SK-OV-3 ovarian, 109%. Further, the growth in the assay with IGROV1 ovarian was 73.6%; in the assay on OVCAR-3 ovarian it was 87.2%; in the assay with HS 578T breast it was 92.5%; in the assay on NCI/ADR-RES ovarian it was 89.1%; in the assay with T-47D breast it was 88.1%; in the assay with BT-549 breast, 92.6%. In addition, the growth with MDA-MB-435 melanoma was 99.2%; in the assay on SW-620 colon, 92.2%; in the assay on MCF7 breast, 51.2%; in the assay on HCT-116 colon, 21.1%; in the assay with HCC-2998 colon, 85.5%; with KM12 colon, 83.8%.

For the compound `O=C1c2c(c3c4ccccc4n(CCCCCCBr)c3c3[nH]c4ccccc4c23)C(=O)N1O`, the growth with SR leukemia was 6.48% (active); in the assay with RPMI-8226 leukemia, 1.01% (active); in the assay with OVCAR-8 ovarian, 0.342% (active); in the assay on OVCAR-5 ovarian, 19.8%; in the assay on OVCAR-4 ovarian, 7.84% (active); in the assay on SK-OV-3 ovarian, 3.04% (active). Moreover, the growth in the assay with IGROV1 ovarian was -5.71% (active); in the assay on OVCAR-3 ovarian it was 15%; in the assay on HS 578T breast, 50.3%; in the assay on NCI/ADR-RES ovarian it was 9.64% (active); with T-47D breast, 4.32% (active); in the assay with BT-549 breast, -3.13% (active). Also, the growth in the assay with MDA-MB-435 melanoma is 0.62% (active); in the assay with SW-620 colon, 15.1%; in the assay on MCF7 breast, 2.38% (active); in the assay with HCT-116 colon it was 6.41% (active); in the assay with HCC-2998 colon, 18.3%; in the assay with KM12 colon, 10.8%.
